Bioassay records as filed in PubChem BioAssay.
In the library only some 2% were active in any assay of this set; here they are far more common.
Kir21 block = Kir2.1 (mouse) channel inhibition. 310,000 compounds, 0.85% hits. AID 1672. B-score at 10 µM. HEK293-Kir2.1, FluxOR thallium flux fluorescence; hits give low values;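 active = fluorescence ratio B-score at or below minus 3 SD of library scores, with starting-brightness B-score within 2 SD, cut at about -4.2 in these data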;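 also: channel flux triggered by added potassium and thallium sulfate stimulus; B-score of peak minus minimum fluorescence over baseline after thallium stimulus; more negative B-score means stronger Kir2.1 block with less thallium influx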
Target sequence (P35561 whole entry, looked up): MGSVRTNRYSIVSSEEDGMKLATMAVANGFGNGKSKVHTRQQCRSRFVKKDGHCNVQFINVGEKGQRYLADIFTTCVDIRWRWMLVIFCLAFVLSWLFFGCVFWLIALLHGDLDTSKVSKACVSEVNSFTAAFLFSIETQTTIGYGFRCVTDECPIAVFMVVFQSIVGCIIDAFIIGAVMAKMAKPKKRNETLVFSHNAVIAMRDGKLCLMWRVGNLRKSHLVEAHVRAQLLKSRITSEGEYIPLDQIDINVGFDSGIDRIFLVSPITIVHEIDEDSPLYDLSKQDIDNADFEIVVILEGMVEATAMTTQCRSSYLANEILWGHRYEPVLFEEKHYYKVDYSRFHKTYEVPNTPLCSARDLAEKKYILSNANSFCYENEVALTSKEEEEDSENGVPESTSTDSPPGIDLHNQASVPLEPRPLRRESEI
TAG inh = triacylglycerol accumulation inhibition; H9c2 cells, Nile Red lipid (TAG) fluorescence; cells loaded with 200 µM oleic acid; inhibition, % at 12.5 µM; 230,000 compounds, 0.66% hits;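 active = pattern-corrected inhibition of lipid staining of at least 50% with the nuclear-stain viability signal not falling by more than 50%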;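 also: 0% = DMSO wells and 100% = triacsin C control wells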
CHT block = human CHT choline transport inhibition; B-score at 10 µM; CHT-expressing cells, membrane potential dye, choline response; hits give low values; 310,000 compounds, 0.86% hits; Q9GZV3;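 active = B-score over 3 SD under the library average, and starting fluorescence ratio not unusually high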;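 also: choline stimulus applied at its EC90 after an EC20 pre-addition; B-score computed on integrated fluorescence ratio after choline addition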
CHT allo act = human CHT allosteric activation | 310,000 compounds, 0.49% hits | B-score at 10 µM | Q9GZV3 | AID 488977 | CHT-expressing cells, membrane potential dye, choline EC20; hits give high values; LV-AA mutant CHT in HEK293 cells;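 active = initial fluorescence not abnormally high and integrated response B-score, plate-corrected, over 3 SD above library mean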
An asterisk follows results filed as active; i = inactive; / = no result given; ! = not active in a repeat.

SMILES	Kir21 block	TAG inh	CHT block	CHT allo act
CC1SC(c2ccc(F)cc2)N(CCc2ccccc2)C1=O (stereo unspecified)	-2.83	/	i	i
O=C1c2ccc3c4c(ccc(c24)C(=O)N1c1cccc(O)c1)C(=O)N(c1cccc(O)c1)C3=O	0.01	67.9*	i	i
Cc1cccc(N2CCN(C(=O)CCn3c(=O)[nH]c4ccsc4c3=O)CC2C)c1 (stereo unspecified)	0.23	/	i	i
Cc1nc2ccc(Br)cc2c2c1CC(CBr)O2 (stereo unspecified)	-1	/	i	i
C/C(N)=C(/C#N)C(=O)COC(=O)C1CCC(C(C)(C)C)CC1 (stereo unspecified)	-11.4*	-12.1	i	i
CCOC(=O)CCS(=O)(=O)c1nc(-c2ccccc2)cc(C(F)(F)F)n1	-3.05	74.3*	i	i
Cc1ccc2c(c1)c1n[nH]c(=S)nc1n2CCc1ccccc1	2.43	/	i	i
O=C1NCCN(CC2CCN(CC3CCCC3)CC2)C1=O	/	-5.4	/	/
COc1ccc(NC(=O)Nc2ccc3c(c2)C(=O)N([C@@H](C)CO)C[C@@H](C)[C@@H](CN(C)CC2CCCCC2)O3)cc1	/	39.7	/	/
CCOC(=O)c1c(CN2CCCCC2)n(C)c2cc(Br)c(O)c(CN(C)C)c12	-0.02	7.8	i	10.6*
CC[C@@H](C)[C@H](NC(=O)OC(C)(C)C)c1nnc(S(=O)(=O)Cc2cc(C)ccc2C)o1	-9.11*	-0.7	i	i
O=C1[C@H]2[C@@H](c3ccc(F)cc3)N3C(=O)N(c4ccc(Br)cc4)C(=O)[C@@]3(Cc3ccc(Cl)cc3)[C@H]2C(=O)N1C1CCCCC1	-1.22	/	i	i
C=CCNC(=S)N(CC)c1cccc2ccccc12	-5.32*	/	i	i
COc1ccccc1N1CCN(C2CCCN(C(=O)CCN3CCCCO3)C2)CC1 (stereo unspecified)	0.15	/	i	i
COC(=O)CSc1nc2c(cnn2-c2ccc(F)cc2)c(=O)[nH]1	-1.15	/	i	i
COC(=O)[C@@H](Cc1ccccc1)N(Cc1ccccc1)S(=O)(=O)N(Cc1ccccc1)[C@H](Cc1ccccc1)C(=O)OC	/	11.7	/	/
C1CCC(C(CC2CCCCN2)C2CCCCC2)CC1 (stereo unspecified)	-7.52*	130.0	i	i
CS(=O)(=O)C1=NSC2=NC(=O)/C(=C\c3ccc(OC(=O)c4ccco4)cc3)C(=N)N21	0.95	/	i	i
COc1ccc(S(=O)(=O)N2CCN(c3nc(-c4cccnc4)nc4ccccc34)CC2)cc1	/	11.7	/	/
Cc1ccc(C)c(CSCc2nc3ccccc3[nH]2)c1	-8.43*	/	i	i
COC(=O)c1ccc2c(c1)C(C)(C)C(/C=C/c1ccc(O)cc1)=[N+]2C	-11.1	/	i	6.49*
Cc1cc(C)cc(OCC(=O)OC(C)C(=O)Nc2c(C)n(C)n(-c3ccccc3)c2=O)c1 (stereo unspecified)	0.55	27.7	i	i
COc1ccc(C2/C=C\CN(C(=O)OCC3c4ccccc4-c4ccccc43)CC(=O)N2Cc2cccc(F)c2)cc1 (stereo unspecified)	/	29.4	/	/
Nc1nnc(SCC(=O)Nc2nnc(-c3ccccc3)o2)s1	/	-6.1	/	/
Cn1c(Cc2nc(-c3cnccn3)no2)nnc1SCC(=O)Nc1ccccc1	-0.19	-0.1	i	i
SMILES	Kir21 block	TAG inh	CHT block	CHT allo act
CCn1c(SCC(=O)Nc2nc(C)c(C(=O)OC)s2)nnc1C(C)C	-0.66	-12.0	i	i
O=[N+]([O-])c1ccc(N=Nc2ccc(O)c3ccccc23)cc1	/	55.9*	/	/
COc1ccc(NC(=O)CCNC(=O)C2CCN(S(=O)(=O)c3ccccc3)CC2)cc1OC	/	7.3	/	/
CC(C)(C)OC(=O)N1CCC[C@H]1c1nnc(SCc2cccc(Cl)c2)o1	-8.63*	-8.6	i	i
CC(C)[C@H](NC(=O)OC(C)(C)C)c1nnc(S(=O)(=O)Cc2c(F)cccc2Cl)o1	-4.36*	/	i	i
COCCOC(=O)/C(=C/c1ccc(OC(=O)c2ccccc2)cc1)C(C)=O	-14.2*	-0.2	i	i
CCN(c1nc(C)cc(OC)n1)S(=O)(=O)c1ccccc1	-6.6*	/	i	i
O=C(Nc1cccc(S(=O)(=O)N2CCOCC2)c1)c1cc(S(=O)(=O)N2CCOCC2)c(Cl)cc1Cl	/	13.2	/	/
C=CC[C@H](CC(=O)NCCO)C(=O)NCCOC(=O)[C@@H](CC=C)CC(=O)OC(C)(C)C	/	-0.9	/	/
CCN1CCN(Cc2ccc(NC(=O)c3cc(NC(=O)c4cncc(-c5ccc(C#N)cc5)c4)cc(OC)c3)cc2C(F)(F)F)CC1	1.04	95.3*	i	i
CSc1ccc(CN(C)Cc2nc3cc(C(F)(F)F)ccc3c(=O)[nH]2)cc1	-0.56	-0.8	i	i
CC(C)(C)C1=CC(=O)C(=O)C(C(C)(C)C)=C1	-8.55*	/	i	i
CC(C)n1cnc2c(Nc3ccc(F)c(Cl)c3)nc(NCCO)nc21	-0.62	3.8	-5.43*	i
COC(=O)CSC1=NS(=O)(=O)c2ccccc21	-5.81*	6.7	i	i
Cc1sc(NC(=O)CN2CCN(c3ccccn3)CC2)c(C#N)c1C	-4.45*	-72.8	i	i
CS(=O)(=O)c1ccc(C(=O)OCC(=O)NCc2cccs2)cc1[N+](=O)[O-]	/	51.5*	/	/
CCCCCCCCCCCCCCCC[n+]1cccc2ccccc21	/	/	i	8.74*
Cc1ccc(C(C)C)c(OCCCN2CCc3ccccc3C2)c1	-9.02*	/	i	i
COc1ccc(CCN2C(=O)CSC2c2ccc(OC)c(OC)c2)cc1OC (stereo unspecified)	-0.99	-10.5	i	i
C=CCN(c1nc(C)cc(OC)n1)S(=O)(=O)c1ccccc1	-7.94*	-2.0	i	i
COc1ccc(CN2C(=O)CN=C2Nc2cc(C)ccc2C)cc1	1.14	19.4	i	i
Cc1ccc(S(=O)(=O)N(Cc2ccccc2)Cc2ccco2)cc1	-5.04*	-4.6	i	i
O=C1CN(S(=O)(=O)c2cc(Br)ccc2Br)CCN1	/	-4.5	/	/
c1ccc(-c2ccc(OCCCNC3CCCC3)cc2)cc1	-5.8*	/	i	i
COc1ccc2c(C#N)c3ccccn3c2c1	-2.33	0.6	i	i
SMILES	Kir21 block	TAG inh	CHT block	CHT allo act
COc1cc(C(=O)NCCCNc2nc3cc(C)c(C)cc3cc2C#N)cc(OC)c1OC	-1.35	4.9	i	i
Clc1ccc2nc(C3CCN(Cc4ccccc4)CC3)[nH]c2c1	-6.78*	/	i	i
COc1ccc2c(c1)c(/C=N/Nc1nc3ccccc3[nH]1)c(C)n2C	0.21	50.4*	i	i
CCCN1CCN(C(=O)c2ccc(CS(=O)c3ccc(F)cc3)o2)CC1 (stereo unspecified)	1.87	/	i	i
CN1C/C(=C/c2ccccc2[N+](=O)[O-])C(=O)/C(=C\c2ccccc2[N+](=O)[O-])C1	/	69.4*	/	/
CCOC(=O)c1nnn(-c2nonc2N)c1CSc1ccccc1	-2.28	/	i	i
CSc1nnc(NC(=O)c2nc(S(=O)(=O)Cc3ccccc3)ncc2Cl)s1	-2.94	/	-9.2*	i
CCOC(=O)N1CCN(C(=O)c2cc3c(s2)-c2ccc(Cl)cc2S(=O)(=O)C3)CC1	0.16	-15.5	i	i
Cc1cccc(OCC(=O)Nc2ccc(C(=O)Nc3ccccc3C(=O)O)cc2)c1C	-1.59	6.3	-5.58*	i
